These results are taken from publication PMC7819943, “Rice protein-binding microarrays: a tool to detect cis-acting elements near promoter regions in rice”.

The full ranking holds about 35,000 sequences; the median of “fluorescence intensity (a.u.)” is about 10,000, and the highest 2% start at about 52,000. For the sample, the highest values were picked, then their nearest neighbours and some sequences at random.

The experiment addresses T1, OsWOX13 (Oryza sativa, UniProt Q5QMM3 1-267).
T1 sequence: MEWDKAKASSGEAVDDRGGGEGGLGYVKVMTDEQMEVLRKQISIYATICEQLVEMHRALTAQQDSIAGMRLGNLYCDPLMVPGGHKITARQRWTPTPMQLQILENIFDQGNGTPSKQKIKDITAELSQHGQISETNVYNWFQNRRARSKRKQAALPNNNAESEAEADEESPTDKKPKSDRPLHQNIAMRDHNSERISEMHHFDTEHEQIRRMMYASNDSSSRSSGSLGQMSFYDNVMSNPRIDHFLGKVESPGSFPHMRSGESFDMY
The experiment is described as follows: protein-binding microarray (RPBM); PBS, 2% BSA, 51.3 ng/ul salmon testes DNA, 50 uM zinc acetate, 200 nM TF, 25 C, 1 h; high values mean tight binding. The note with it: protein: recombinant; tags: N-terminal polyhistidine and DsRed monomer fusion (pET32a); label: CyDye5-dUTP incorporated in the synthesized complementary strand; 3' TTTTT single-stranded linker to array surface; dsDNA, one strand shown. The gist of the method: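 Binding signal is defined as the fluorescence intensity of each feature in arbitrary units, read on an Axon 4000B scanner. Transcription factors with N-terminal polyhistidine and DsRed fusions came from E. coli BL21-CodonPlus and were purified on Ni–NTA. They were incubated at 200 nM for 1 h at 25 °C on a custom Agilent array that had been made double-stranded with Cy5-dUTP, with 50 µM zinc acetate present, and the array was washed.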
With “TCCTAGGTGATCTGGGTGATTGTGAGTGAGTTTTGTTTCGCGGAGTCACCTAGTGCAG”, the binding signal is 4180 fluorescence intensity (a.u.).
For the sequence “GTAAATTGGCATTGGTTTGATTTATGTTTGCAATGCAGCGCGGAGTCACCTAGTGCAG”, the binding signal is 58200 fluorescence intensity (a.u.).
In the case of “ATCGTGATTGATGGCATTGGTATAGATTTCGAGCATTGGCCGGAGTCACCTAGTGCAG”, the binding signal is 63900 fluorescence intensity (a.u.).
With “AAGATAGATAGATTCATCGCGATCGATCGAGCGGGAGGTACGGAGTCACCTAGTGCAG”, the binding signal was 22500 fluorescence intensity (a.u.).
Turning to “CATTCATATTGATGTTAATAAATTAATATAGATATATATGCGGAGTCACCTAGTGCAG”, the binding signal is 3590 fluorescence intensity (a.u.).
With “TTCCGATTGAGGAATGTTATTCACACAAGCGCAGGAGATGCGGAGTCACCTAGTGCAG”, the binding signal is 4130 fluorescence intensity (a.u.).
Next, “TTAATTTGTTGTGATTAACGTGGCATGCATGACACTAAAGCGGAGTCACCTAGTGCAG”: 26900 fluorescence intensity (a.u.); “TATTCTGATTGGAACTTATGAGTCTTGAATTCTTGATTCTCGGAGTCACCTAGTGCAG”: 39000 fluorescence intensity (a.u.); “TTCAAATTTAATGCAAAGATTAAGTTGATGAGAAACGACGCGGAGTCACCTAGTGCAG”: 6640 fluorescence intensity (a.u.).
Next, “AGTTTCATTAAATTTAATATTAAACATATTTTGATAATATCGGAGTCACCTAGTGCAG”: 5680 fluorescence intensity (a.u.); “ACAATTTGATTGCTTCCTTTCAACATTGTGGTTGGTGATCCGGAGTCACCTAGTGCAG”: 30500 fluorescence intensity (a.u.).
The result for “TTATGATTTTCATATAAATCAAATGGGACTTTAATTAATCCGGAGTCACCTAGTGCAG” reads 11500 fluorescence intensity (a.u.).
Regarding “CATTATAGATTAATACATTTTGGGATGGAGGGAGTACTCACGGAGTCACCTAGTGCAG”, the binding signal is 3200 fluorescence intensity (a.u.).
Regarding “ACATTAATGATTAGAGACTATATTGTCTCTAACTGTTGTACGGAGTCACCTAGTGCAG”, the binding signal is 39900 fluorescence intensity (a.u.).
Next, “TCTGATGAACACATTGAGAAAGCAGATGAAGTTGCAGTGTCGGAGTCACCTAGTGCAG”: 5120 fluorescence intensity (a.u.); “ACAAATTGCCAACTCATGAAAGTGATCGATGATGGGCTTACGGAGTCACCTAGTGCAG”: 15700 fluorescence intensity (a.u.); “ACTATCGTAGGTAGCCAATCAATTTAACATTTCACTCAAGCGGAGTCACCTAGTGCAG”: 3630 fluorescence intensity (a.u.).
Next, “ATACCTTATTGAAATATGATTGTTCGACTGGTTACTGAATCGGAGTCACCTAGTGCAG”: 19500 fluorescence intensity (a.u.); “ACTAGTATTAAATTGACTATAAATGATTTGGAGTTAGTAGCGGAGTCACCTAGTGCAG”: 26300 fluorescence intensity (a.u.).
Turning to “TCGAATTTGATCAGTAGCTTAATTATACTTTAGTACTACCCGGAGTCACCTAGTGCAG”, the binding signal was 10600 fluorescence intensity (a.u.).
The result for “TGAATATGTCCCAAATTAATTGTCACAATGGAGTACTAATCGGAGTCACCTAGTGCAG” reads 3200 fluorescence intensity (a.u.).
The result for “ATAATAATTGATAGGTAACCATGATTATCGATAAAACCATCGGAGTCACCTAGTGCAG” reads 59000 fluorescence intensity (a.u.); that for “ATCCTTATTAATTTAATTTAACAAAGTCAACTTGATTTCCCGGAGTCACCTAGTGCAG”, 23100 fluorescence intensity (a.u.); that for “ATAATTGATAATGAAGACCAAGGAAATGCTTCTTTGGTCCCGGAGTCACCTAGTGCAG”, 54300 fluorescence intensity (a.u.).
For the sequence “TGGTTAATTTAGCTTCTCCCCTTTCTCGTGTCCTTAGATTCGGAGTCACCTAGTGCAG”, the binding signal was 10200 fluorescence intensity (a.u.).
For “TTGATAGTAAATCAAACATTAATAAAGGCCTGTTCACTTTCGGAGTCACCTAGTGCAG”, the binding signal was 8860 fluorescence intensity (a.u.).
As to “TGGTGGTGGCTGGCGGCGGGGAGGATGAGAACGAGAGAAGCGGAGTCACCTAGTGCAG”, the binding signal was 3920 fluorescence intensity (a.u.).
Next, “CTTGATTAATCCGTACGTCTATCAACTCAGCCCGAAACGCCGGAGTCACCTAGTGCAG”: 46200 fluorescence intensity (a.u.).
On to “CCTTGATGATTGAACCAGTCAGCCCCAACATCTCTATAAACGGAGTCACCTAGTGCAG”, for which the binding signal is 25800 fluorescence intensity (a.u.).
Regarding “AAGCCAATTAAACAACCAGATACTCAAGTTATAACATAATCGGAGTCACCTAGTGCAG”, the binding signal was 3700 fluorescence intensity (a.u.).
As for “CTGACAGGTATTATTGCTTGATATATTTTACTCACTTTACCGGAGTCACCTAGTGCAG”, the binding signal was 14800 fluorescence intensity (a.u.).
The result for “CACATGATTGATATCTCGTCACTGCTCGTAACTTCAGCCTCGGAGTCACCTAGTGCAG” reads 62100 fluorescence intensity (a.u.); that for “TGTTAATTATGCCCTCGGTCCAATTGTGATATTCTGTTGACGGAGTCACCTAGTGCAG”, 38300 fluorescence intensity (a.u.).
The result for “CAAATTTAAATTTGAATTATATCCGATTTAAATTTGAATTCGGAGTCACCTAGTGCAG” reads 21800 fluorescence intensity (a.u.); that for “CCAAAATATATTAATTAGCTCAGGTATGTACCCGCCCAATCGGAGTCACCTAGTGCAG”, 10700 fluorescence intensity (a.u.); that for “CGAATTAACTAGATCATATTACTCTTTCATGCAATAAACACGGAGTCACCTAGTGCAG”, 4320 fluorescence intensity (a.u.).
Next, “GAGAGACGGTTTAATCAAGGAGCAGTTGATGGGAGAGGCGCGGAGTCACCTAGTGCAG”: 4550 fluorescence intensity (a.u.); “GTGATTGACTGATTGTGTGATTGTGTGAAGTGTATTGGTTCGGAGTCACCTAGTGCAG”: 65000 fluorescence intensity (a.u.); “GAGATAAATGATCAACTAGTCCGTGAATTTGACACCGATGCGGAGTCACCTAGTGCAG”: 7110 fluorescence intensity (a.u.).
Take “CAAAACAGACATAATCTTGTTGGACAGACGTAGCCATGAACGGAGTCACCTAGTGCAG”: the binding signal is 12500 fluorescence intensity (a.u.).
Take “TGTAATAATAATTTAATCGATCTTTCAAGGGGCATTCTCGCGGAGTCACCTAGTGCAG”: the binding signal was 8040 fluorescence intensity (a.u.).
As to “TTCTAATTAATCACGCGTTAATGGACCGCTCCGTTTTCCGCGGAGTCACCTAGTGCAG”, the binding signal is 42300 fluorescence intensity (a.u.).
The result for “AGATGATTGATTTTCAGGTGATGAACAGGGTTACTGTTTTCGGAGTCACCTAGTGCAG” reads 63000 fluorescence intensity (a.u.); that for “TAATTAATTATAATTAATTAATCCTACTGGTGCTTTCCTTCGGAGTCACCTAGTGCAG”, 54300 fluorescence intensity (a.u.).
